# Records with an inconclusive call do not appear. A call without a number means that no potency is given here. Unmarked numbers belong to inactive results. The source made the active and inactive calls. The call rests on the fitted dose curve; in most records, active means well fitted curve in the direction sought with a large enough effect; inconclusive means small, poorly fitted or top-dose-only effect, or another doubt; inactive means no such curve, though single readings can be large; an effect the other way counts as inactive or inconclusive. *1 amine or outer side, *2 acyl side, *3 side chain or, on linkers, in order; H or OH if unused. Where a SMILES comes first, the peptide text is derived from it. [ ]: non-standard residue; d: D form. The star is where a group is joined. X4 = CC(C)=CCc1cc(C(O)C(N[*:1])C(=O)[*:2])ccc1O; AFC = O=c1cc(C(F)(F)F)c2ccc(N*)cc2o1
# Key:
# [1] = molecular target: Calcium and integrin-binding protein 1 (Homo sapiens) (UniProt Q99828); assay: Primary qHTS for Identification of Calcium Integrin Binding Protein 1 (CIB1) Competitor (AID 1508620);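 further: GST tagged CIB1 binding a fluorescein labelled alphaIIb integrin peptide tracer; top concentration of the series differs between compounds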
# Chain of Calcium and integrin-binding protein 1 (Homo sapiens) (Q99828 whole entry, looked up): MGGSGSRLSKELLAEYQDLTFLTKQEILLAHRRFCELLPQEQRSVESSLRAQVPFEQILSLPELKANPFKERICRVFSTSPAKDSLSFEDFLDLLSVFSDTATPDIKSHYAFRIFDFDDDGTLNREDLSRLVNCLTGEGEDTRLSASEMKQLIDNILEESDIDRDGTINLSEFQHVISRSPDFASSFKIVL
# Outline: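 Fluorescence polarization competition: GST-tagged CIB1 (1 uM final) preincubated with compound 15 min at room temperature, then FITC-labelled alphaIIb peptide (100 nM final) added. After 15 min at room temperature, polarization read at Ex 480/Em 540.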
# [2] = Primary qHTS for inhibitors of nuclear receptor binding SET domain protein 2 (NSD2) in an isogenic RCH-ACV NSD2 p.E1099K mutant (9B) (AID 1645876); further: nearly all actives have a fitted effect of over 70% in size; further: potency means the concentration at half of the fitted maximal effect
# [3] = Primary qHTS for inhibitors of nuclear receptor binding SET domain protein 2 (NSD2) in an RCH-ACV wild type WT cells (2C) (AID 1645877); further: nearly all actives have a fitted effect of over 70% in size; further: potency means the concentration at half of the fitted maximal effect
compound,measurement,setting,value
Cc1c(CN2CCN(C(=O)C(C)O)CC2)sc2c(N3CCOCC3)nc(-c3cnc(N)nc3)nc12 (stereo not drawn),Potency,[1],inactive
same,Potency,[2],57.8 nM (active)
same,Potency,[3],45.9 nM (active)
CN(C)CCCCC(=O)Nc1ccc(NC(=S)NC(=O)c2ccc(C(C)(C)C)cc2)cc1,Potency,[1],inactive
same,Potency,[2],1830 nM (active)
same,Potency,[3],2300 nM (active)
CC(=O)N[C@@H](Cc1c[nH]c2ccccc12)C(=O)N[C@@H](CCC(=O)O)C(=O)N[C@@H](Cc1cnc[nH]1)C(=O)N[C@@H](CC(=O)O)C(=O)Nc1ccc2c(C(F)(F)F)cc(=O)oc2c1 (Ac-WEHD-{AFC}),Potency,[1],inactive
same,Potency,[2],inactive
same,Potency,[3],inactive
COc1cc(C(=O)OC[C@@]2(O)CO[C@@H](O[C@H]3[C@H](Oc4ccc(C(=O)O)cc4OC)O[C@H](CO)[C@@H](O)[C@@H]3O)[C@@H]2O)ccc1O,Potency,[1],inactive
same,Potency,[2],inactive
same,Potency,[3],inactive
C[C@@H]1C(=O)O[C@H]2[C@@H](O)C34[C@H]5C[C@@H](C(C)(C)C)C36[C@@H](OC(=O)[C@@H]6O)O[C@@]4(C(=O)O5)[C@@]12O (stereo partly drawn),Potency,[1],inactive
same,Potency,[2],inactive
same,Potency,[3],inactive
CC(=O)c1c(O)cc(O[C@@H]2O[C@H](CO)[C@@H](O)[C@H](O)[C@H]2O)cc1O,Potency,[1],inactive
same,Potency,[2],inactive
same,Potency,[3],inactive
O=C1NC(=O)C(c2cn(-c3ccccc3)nc2-c2ccc(F)cc2)N1 (stereo not drawn),Potency,[1],inactive
same,Potency,[2],inactive
same,Potency,[3],inactive
CC1=CC(=O)CC(C)(CO)C1(O)/C=C/C(C)O[C@@H]1O[C@H](CO)[C@@H](O)[C@H](O)[C@H]1O (stereo partly drawn),Potency,[1],inactive
same,Potency,[2],inactive
same,Potency,[3],inactive
COc1ccc2nc(S(=O)(=O)Cc3ncc(C)c(OC)c3C)[nH]c2c1,Potency,[1],inactive
same,Potency,[2],inactive
same,Potency,[3],inactive
OCc1ccc(O[C@@H]2O[C@H](CO)[C@@H](O)[C@H](O)[C@H]2O)cc1,Potency,[1],inactive
same,Potency,[2],inactive
same,Potency,[3],inactive
CC(=O)OC1C[C@]2(C)C(O)CC(C)=C[C@H](OC(=O)c3ccc(O)cc3)C2[C@]1(O)C(C)C (stereo partly drawn),Potency,[1],inactive
same,Potency,[2],inactive
same,Potency,[3],inactive
CC(=O)O[C@@H]1[C@@H](O)[C@H](C)O[C@@H](O[C@H]2[C@@H]3C=CO[C@@H](O[C@@H]4O[C@H](CO)[C@@H](O)[C@H](O)[C@H]4O)[C@@H]3[C@@]3(CO)O[C@@H]23)[C@@H]1OC(=O)/C=C/c1ccccc1,Potency,[1],inactive
same,Potency,[2],inactive
same,Potency,[3],inactive
CC1=C(C(=O)O)/C(=C\CO[C@@H]2O[C@H](CO)[C@@H](O)[C@H](O)[C@H]2O)C(OC(=O)/C=C/c2ccc(O)cc2)C1 (stereo partly drawn),Potency,[1],inactive
same,Potency,[2],inactive
same,Potency,[3],inactive
COc1ccc(C(O)C(C)OC2OC(CO)C(O)C(O)C2O)cc1 (stereo not drawn),Potency,[1],inactive
same,Potency,[2],inactive
same,Potency,[3],inactive
C[C@@H]1CCC2C(C)(C)[C@H](O)CC[C@]2(C)[C@@]12Cc1c(O)cc3c(c1O2)CN([C@@H](CCC(=O)O)C(=O)O)C3=O (stereo partly drawn),Potency,[1],inactive
same,Potency,[2],inactive
same,Potency,[3],inactive
C=C1OC2CC(C(=O)O)C=CC2NC1=O (stereo not drawn),Potency,[1],inactive
same,Potency,[2],inactive
same,Potency,[3],inactive
CC(C)=CCc1cc(C(O)C2NC(=O)CNC(=O)C(Cc3c[nH]c4ccccc34)NC(=O)C3CCCN3C(=O)CNC(=O)C(C(C)C)NC(=O)CNC2=O)ccc1O (stereo not drawn) (cyclo(G[X4]GVGPW); configuration not given here),Potency,[1],inactive
same,"activity change, negative = viability loss",[2],-11.5% [at 9.23 µM]
same,"activity change, negative = cell killing",[3],-18.5% [at 9.23 µM]
COc1c2c(c(CO)c3c1C(=O)OC3)OC1(C)CCC3(O)C(C)(C)OC(=O)CCC3(C)C1C2 (stereo not drawn),Potency,[1],inactive
same,Potency,[2],inactive
same,Potency,[3],inactive
N[C@@]1(C(=O)O)CC[C@H]2[C@H](C(=O)O)[C@H]21,Potency,[1],inactive
same,Potency,[2],inactive
same,Potency,[3],inactive
CC1CCC2(OC1)OC1CC3C4CCC5C[C@@H](O[C@@H]6O[C@H](CO[C@@H]7OC[C@@H](O)[C@H](O)[C@H]7O)[C@H](O)[C@H](O)[C@H]6O)CC[C@]5(C)C4CC[C@]3(C)C1C2C (stereo partly drawn),Potency,[1],inactive
same,Potency,[2],inactive
same,Potency,[3],inactive
C[C@@H]1C(=O)O[C@H]2[C@H](O)C34[C@H]5C[C@@H](C(C)(C)C)C36[C@@H](OC(=O)[C@@H]6O)O[C@@]4(C(=O)O5)[C@@]12O (stereo partly drawn),Potency,[1],inactive
same,Potency,[2],inactive
same,Potency,[3],inactive
C=CC(=O)N1CCN(C(=O)CNc2cc(I)c(Cl)cc2O)CC1,Potency,[1],inactive
same,Potency,[2],5150 nM (active)
same,Potency,[3],5150 nM (active)
CC1(C)CC[C@]2(C(=O)O[C@@H]3O[C@H](CO)[C@@H](O)[C@H](O)[C@H]3O)CC[C@]3(C)C(=CCC4[C@@]5(C)CC[C@H](O[C@@H]6O[C@H](C(=O)O)[C@@H](O)[C@H](O)[C@H]6O)[C@@](C)(CO)C5CC[C@]43C)C2C1 (stereo partly drawn),Potency,[1],inactive
same,"activity change, negative = viability loss",[2],3.1% [at 9.23 µM]
same,"activity change, negative = cell killing",[3],4.55% [at 9.23 µM]
COC(=O)C1=COC(OC2OC(CO)C(O)C(O)C2O)C2C1C=CC2(O)CO (stereo not drawn),Potency,[1],inactive
same,Potency,[2],inactive
same,Potency,[3],inactive
COc1ccc(C[C@H](N)C(=O)N[C@@H]2[C@H](O)[C@H](n3cnc4c(N(C)C)ncnc43)O[C@@H]2CO)cc1,Potency,[1],inactive
same,Potency,[2],325 nM (active)
same,Potency,[3],205 nM (active)
C[C@@H]1CC[C@]2(C(=O)OC3OC(CO)C(O)C(O)C3O)CC[C@]3(C)C(=CCC4[C@@]5(C)CC[C@H](O)[C@](C)(C(=O)O)C5CC[C@]43C)C2[C@]1(C)O (stereo partly drawn),Potency,[1],inactive
same,Potency,[2],inactive
same,Potency,[3],inactive
CC(C)=CC/C=C(\C)[C@H]1CC[C@]2(C)[C@@H]1[C@H](O)C[C@@H]1[C@@]3(C)CC[C@H](O)C(C)(C)[C@@H]3[C@@H](O[C@@H]3O[C@H](CO)[C@@H](O)[C@H](O)[C@H]3O)C[C@]12C,Potency,[1],inactive
same,Potency,[2],inactive
same,Potency,[3],inactive
O=C(O)c1cc2cccc([N+](=O)[O-])c2[nH]1,Potency,[1],inactive
same,Potency,[2],inactive
same,Potency,[3],inactive
Cc1ccccc1C#Cc1ccc(CCC(=O)O)cc1,Potency,[1],inactive
same,Potency,[2],inactive
same,Potency,[3],inactive
CC1=C(C(=O)O[C@@H]2O[C@H](COC3OCC(O)C(O)C3O)[C@@H](O)[C@H](O)[C@H]2O)C(C)(C)CCC1 (stereo partly drawn),Potency,[1],inactive
same,Potency,[2],inactive
same,Potency,[3],inactive
C=CC(C)(O)CC[C@H]1C(=C)CCC2[C@](C)(C(=O)O)CCC[C@@]21C (stereo partly drawn),Potency,[1],inactive
same,Potency,[2],inactive
same,Potency,[3],inactive
CCC1C(=O)OC23C=C[C@@H]4C(C(=O)O)=CO[C@H](O[C@@H]12)[C@@H]43 (stereo partly drawn),Potency,[1],inactive
same,Potency,[2],25800 nM (active)
same,Potency,[3],18300 nM (active)
CC1OC(OCC2OC(OC3CCC4(C)C(CCC5(C)C4CC=C4C6CC(C)(C)CCC6(C(=O)OC6OC(CO)C(O)C(O)C6O)CCC45C)C3(C)CO)C(O)C(O)C2O)C(O)C(O)C1O (stereo not drawn),Potency,[1],inactive
same,"activity change, negative = viability loss",[2],3.81% [at 9.23 µM]
same,"activity change, negative = cell killing",[3],-0.623% [at 9.23 µM]
O=S(=O)(c1ccc(S(=O)(=O)n2cnc3ccccc32)cc1)N1CCCCCC1,Potency,[1],inactive
same,Potency,[2],inactive
same,Potency,[3],inactive
C/C=C1\[C@H](O[C@@H]2O[C@H](CO)[C@@H](O)[C@H](O)[C@H]2O)OC=C(C(=O)OC)[C@H]1CC(=O)O,Potency,[1],inactive
same,Potency,[2],inactive
same,Potency,[3],inactive
CC(=O)C1=C(C)N(c2cccc(C(F)(F)F)c2)C(=O)N[C@H]1c1ccc(C#N)nc1,Potency,[1],inactive
same,"activity change, negative = viability loss",[2],-10.2% [at 9.23 µM]
same,"activity change, negative = cell killing",[3],-17.1% [at 9.23 µM]
CC(=O)N[C@@H](C(=O)O[C@H]1CCC(C)(C)[C@@H]2CCC3=C(COC3=O)[C@@]12C)C(C)C,Potency,[1],inactive
same,Potency,[2],inactive
same,Potency,[3],inactive
C=CC(C)(C)c1[nH]c2cc3c(cc2c1CC1NC(=O)C2CCCN2C1=O)C=CC(C)(C)O3 (stereo not drawn),Potency,[1],inactive
same,Potency,[2],inactive
same,Potency,[3],inactive
CC1(C)CC[C@]2(C(=O)O[C@@H]3O[C@H](CO)[C@@H](O)[C@H](O)[C@H]3O)CC[C@]3(C)C(=CCC4[C@@]5(C)CC[C@H](O[C@@H]6O[C@H](C(=O)O)[C@@H](O)[C@H](O[C@@H]7O[C@H](CO)[C@H](O)[C@H](O)[C@H]7O)[C@H]6O)C(C)(C)C5CC[C@]43C)C2C1 (stereo partly drawn),Potency,[1],inactive
same,"activity change, negative = viability loss",[2],-8.36% [at 9.23 µM]
same,"activity change, negative = cell killing",[3],-15.1% [at 9.23 µM]
CC(C)c1ccc2c(c1)C(=O)CC1[C@@](C)(C(=O)O)CCC[C@]21C (stereo partly drawn),Potency,[1],inactive
same,Potency,[2],inactive
same,Potency,[3],inactive
C[C@@H]1O[C@@H](O[C@H]2[C@@H]3C=CO[C@@H](O[C@@H]4O[C@H](CO)[C@@H](O)[C@H](O)[C@H]4O)[C@@H]3[C@@]3(CO)O[C@@H]23)[C@H](OC(=O)/C=C/c2ccc(O)c(O)c2)[C@H](O)[C@H]1O,Potency,[1],inactive
same,Potency,[2],inactive
same,Potency,[3],inactive
CC(C)CC(=O)OC1OC=C(CO[C@@H]2O[C@H](CO)[C@@H](O)[C@H](O)[C@H]2O)C2CC(O)C(O)(CO)C12 (stereo partly drawn),Potency,[1],inactive
same,Potency,[2],inactive
same,Potency,[3],inactive
C[C@@H]1O[C@@H](O[C@H]2[C@H](O)[C@@H](O[C@@H]3O[C@H](CO)[C@@H](O)[C@H](O[C@@H]4O[C@H](CO)[C@@H](O)[C@H](O)[C@H]4O)[C@H]3O)[C@H](O[C@H]3CC[C@@]4(C)C(=CC[C@@H]5C4CC[C@@]4(C)C5C[C@@H]5OC6(CC[C@@](C)(CO[C@@H]7O[C@H](CO)[C@@H](O)[C@H](O)[C@H]7O)O6)[C@@H](C)[C@@H]54)C3)O[C@@H]2CO)[C@H](O)[C@H](O)[C@H]1OC1OC(CO)C(O)C(O)C1O (stereo partly drawn),"activity change, negative = inhibition",[1],-2.87% [at 12.4 µM]
same,outcome,[2],inactive [at 9.23 µM]
same,outcome,[3],inactive [at 9.23 µM]
COc1cccc2cc3c(c(O[C@@H]4O[C@H](CO[C@@H]5O[C@H](CO)[C@@H](O)[C@H](O)[C@H]5O)[C@@H](O)[C@H](O)[C@H]4O)c12)C(C)OC3=O (stereo partly drawn),Potency,[1],inactive
same,Potency,[2],inactive
same,Potency,[3],inactive
CC(=O)C12OC(C)(C)OC1CC1C3CCC4=CC(=O)C=CC4(C)C3(F)C(O)CC12C (stereo not drawn),Potency,[1],inactive
same,Potency,[2],inactive
same,Potency,[3],6.5 nM (active)
CC1OC(OC2C(C)OC(OC3C(OC(=O)C45CCC(C)(C)CC4C4=CCC6C7(C)CCC(OC8OC(C(=O)O)C(O)C(O)C8OC8OC(CO)C(O)C(OC9OC(C)C(O)C(O)C9O)C8O)C(C)(CO)C7CCC6(C)C4(C)CC5)OC(CO)C(O)C3O)C(O)C2O)C(O)C(O)C1O (stereo not drawn),"activity change, negative = inhibition",[1],-1.29% [at 12.4 µM]
same,"activity change, negative = viability loss",[2],2.43% [at 9.23 µM]
same,"activity change, negative = cell killing",[3],3.53% [at 9.23 µM]

# Reference: PubChem BioAssay (NCATS)
